The record followed here is the supplement of paper PMC10681739.

The target of assay [1] is T1, ETS1 (UniProt P14921).
T1 sequence: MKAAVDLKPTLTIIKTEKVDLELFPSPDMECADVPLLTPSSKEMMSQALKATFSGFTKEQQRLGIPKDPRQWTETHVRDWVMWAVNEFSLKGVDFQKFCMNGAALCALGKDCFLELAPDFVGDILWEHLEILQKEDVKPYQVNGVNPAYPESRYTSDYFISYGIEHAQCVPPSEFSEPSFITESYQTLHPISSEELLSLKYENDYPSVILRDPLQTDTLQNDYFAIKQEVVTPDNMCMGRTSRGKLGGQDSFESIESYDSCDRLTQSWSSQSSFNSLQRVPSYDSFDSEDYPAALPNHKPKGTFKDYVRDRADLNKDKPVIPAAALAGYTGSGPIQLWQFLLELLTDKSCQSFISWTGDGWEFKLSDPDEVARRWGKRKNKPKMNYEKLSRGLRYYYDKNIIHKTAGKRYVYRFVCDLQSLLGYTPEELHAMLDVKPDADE
Put plainly: ETS1 binding intensity (PBM fluorescence), ETS1 alone (arbitrary fluorescence units); higher = stronger binding. The note with it: ETS1 concentration 1 nM; RUNX1 concentration 0 nM.

Assay [2] addresses RUNX1 (UniProt Q01196). As to the kind of experiment: RUNX1 binding intensity (PBM fluorescence), RUNX1 alone (arbitrary fluorescence units); higher = stronger binding. The note with it: RUNX1 concentration 2 nM; ETS1 concentration 0 nM. The protocol: (§1)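 Cooperative gcPBM on 36-bp genomic probes with neighbouring ETS1 and RUNX1 sites. Recombinant human RUNX1 (2 nM) was incubated alone or with ETS1 (25 nM) and detected with anti-RUNX1 antibody plus Alexa488 secondary. Values are medians over 4 replicate spots; the RUNX1+ETS1 data were normalised to the RUNX1-only data. The probes sit in constant array flanks that are not printed.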

For assay [3], the target named is T1, ETS1. Put plainly: ETS1 binding intensity (PBM fluorescence) in presence of RUNX1, normalised to ETS1-only experiment (arbitrary fluorescence units); higher = stronger binding. The settings on record: ETS1 concentration 1 nM; RUNX1 concentration 25 nM.
Assay [4] addresses RUNX1 (UniProt Q01196). As to the kind of experiment: RUNX1 binding intensity (PBM fluorescence) in presence of ETS1, normalised to RUNX1-only experiment (arbitrary fluorescence units); higher = stronger binding. The note with it: RUNX1 concentration 2 nM; ETS1 concentration 25 nM. Here is the method: as §1
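Wherever RUNX1 binding intensity (PBM fluorescence) in presence of ETS1, normalised to RUNX1-only experiment is given: Full-length recombinant human ETS1 or RUNX1 bound to double-stranded 36-bp genomic probes on microarrays, detected by protein-specific primary antibody and Alexa488 secondary, spot fluorescence as median of four replicate spots.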
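Wherever RUNX1 binding intensity (PBM fluorescence), RUNX1 alone is given: Full-length recombinant human RUNX1 bound to double-stranded 36-bp genomic probes on a high-density microarray, scored as Alexa488 fluorescence per spot via anti-RUNX1 antibody, median of four replicate spots.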

Chain of RUNX1 (Q01196 whole entry): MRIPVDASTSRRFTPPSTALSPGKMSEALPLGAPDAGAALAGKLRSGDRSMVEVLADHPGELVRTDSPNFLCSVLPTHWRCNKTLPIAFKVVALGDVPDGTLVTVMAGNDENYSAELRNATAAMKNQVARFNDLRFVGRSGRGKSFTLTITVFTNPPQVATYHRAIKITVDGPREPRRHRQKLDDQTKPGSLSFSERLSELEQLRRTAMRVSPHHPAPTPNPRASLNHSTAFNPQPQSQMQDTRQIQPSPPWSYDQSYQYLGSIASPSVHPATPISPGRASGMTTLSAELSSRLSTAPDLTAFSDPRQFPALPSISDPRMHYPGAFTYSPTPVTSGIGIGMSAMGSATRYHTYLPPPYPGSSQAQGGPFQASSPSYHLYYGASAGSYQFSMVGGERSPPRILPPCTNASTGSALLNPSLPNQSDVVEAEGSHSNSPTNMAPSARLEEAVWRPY

GCCACATATTTCCTGTGACAACCCTGTGGTGTGGCT: the ETS1 binding intensity in assay [1] was found to be 641; in assay [3] it was 723. Also, the RUNX1 binding intensity in assay [2] was determined as 848; in assay [4], 1640.
Taken in the same sequence, the figures for AAAATTAAAGCAGGAAGTAATCAACCACATCAAATG were 3130, 9610, 761 and 1610.
Taken in the same sequence, the figures for CTGGGGAGGAAGCCTGAGGTGTGTGGTTTTGTTAAC were 374, 811, 1040 and 983.
Taken in the same sequence, the figures for GCAGCCCAGCTTCCTGCAGACCAAAACCACAAGCAG were 542, 2540, 1390 and 4140.
With CAGAACGGTCCCCGGAACACTGCGGTTCCCGCCTGG, the ETS1 binding intensity in assay [1] was 357; in assay [3] it was 895. Besides, the RUNX1 binding intensity in assay [2] is 1040; in assay [4] it was 889.
Taken in the same sequence, the figures for CCGGGCTGCGGAAGGCGGGAATTCTGCGGTTCGCGG were 405, 1990, 1230 and 1720.
On to CAGGTTGTTGAGGATGTGGAGAAACCGCAACCTCGT, for which the ETS1 binding intensity in assay [1] was 581; in assay [3], 7360. Moreover, the RUNX1 binding intensity in assay [2] turned out to be 3670; in assay [4], 6690.
Taken in the same sequence, the figures for CTTGGCGGAAGTGGTGTGGGGGAGGTAGCCCGCAGT were 1840, 5600, 753 and 3460.
Taken in the same sequence, the figures for GAGGCGACCCACATCCGCTGTGCGGGGGCAACTGCA were 957, 1270, 729 and 6600.
Taken in the same sequence, the figures for GACAGGAAGCCCGCGGCAGCCTCCGTGGTTGCAGAT were 562, 687, 773 and 1090.
On to TGCCTCCTCGTCACAGGATGTGGTCGCTGCACCCTG, for which the ETS1 binding intensity worked out at 5200 in assay [1] and 16000 in assay [3]. The RUNX1 binding intensity amounted to 788 in assay [2] and 1700 in assay [4].
Taken in the same sequence, the figures for GCCGCTGGGTAGGCGGAAGTAGCCGCAGGCATGGCA were 5590, 7400, 760 and 1000.
Taken in the same sequence, the figures for CCCCCTGAACATCCGGGGCCTTTTAACCGCCCACGG were 1290, 1690, 937 and 1790.
Taken in the same sequence, the figures for GCGCTTCCTGCCAGCTTGGAGGATAACCGCCTACCG were 505, 513, 754 and 1730.
CCCGACTTCCGCCGCTGGTGGCCACCCGCAGGTAGT: the results for the ETS1 binding intensity in assay [1] and in assay [3] were 732 and 1050, respectively. In addition, the RUNX1 binding intensity in assay [2] was 789; in assay [4], 2050.
Taken in the same sequence, the figures for AACAACAGGATGCTCTCTAGTCTAACAGTGGTAACA were 847, 820, 866 and 1020.
Taken in the same sequence, the figures for CACCGGAAAAGGCAAGCGCGGCCGCGCGGTTGGCGC were 675, 1090, 745 and 1160.
Taken in the same sequence, the figures for CCTCACTAACATCCTGTTGAGGTGTCCCACAAACCA were 1110, 1090, 801 and 1490.
As for CTGGGGATGTGTGACACTCAGAGAAACCACAAGGTG, the ETS1 binding intensity in assay [1] was 495; in assay [3], 1390. For the same sequence, the results for the RUNX1 binding intensity in assay [2] and in assay [4] were 1010 and 1140, respectively.
Taken in the same sequence, the figures for AGAAACATCCTGCCCAGCCACCTGACCACAAGGCAC were 377, 1070, 1280 and 3130.
Taken in the same sequence, the figures for CTTACCTACAGTTCCGCTTGCTGTGGTTTCAGTTAC were 403, 843, 1040 and 2060.
Taken in the same sequence, the figures for TGCACCCGCCACTTCCGCATCGAACCGCCGCTTCAA were 1100, 1140, 1030 and 3470.
For GCTGCAAGGCGGAAGCAGCGCGGTCGGACGGGCATG, the ETS1 binding intensity in assay [1] is 1650; in assay [3], 2400. The figures for the RUNX1 binding intensity in assay [2] and in assay [4] were 721 and 997, respectively.
Taken in the same sequence, the figures for GAGTGACTGCTAACGGATGTGTGGTTTCTTTAGTTT were 2000, 6590, 926 and 1470.
Taken in the same sequence, the figures for TTTAGACACCGCTTCCTGCCACAAGCCCAAGACTTA were 758, 839, 918 and 3470.
